# According to the supplement of paper PMC11001985:
# Compound: C#CCNC(=O)CCSSCCC(=O)NCCc1ccc(C=O)c(C=O)c1
# Assay: lysine labeling ratio R10:1 (500 µM / 50 µM probe), SILAC-ABPP in living cells; higher = lower intrinsic lysine reactivity toward the probe, active = 2 or less
# Conditions: HeLa; probe concentrations 500 vs 50 µM
# Outline: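 An alkyne-tagged lysine probe with a disulfide linker labelled living HeLa cells in PBS at room temperature at either 50 µM or 500 µM, using SILAC light and heavy cells in forward and reverse label swaps. Lysates were mixed, clicked to biotin-azide, trypsin-digested, enriched on neutravidin, DTT-released, alkylated and measured by LC-MS/MS on a TIMS-TOF Pro. Each lysine's R is the filtered median high-probe/low-probe MS1 peptide ratio, combined as the median over forward and reverse replicates, with 20 as the upper limit.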
# UniProt Q13813, sequence (Q13813 whole entry): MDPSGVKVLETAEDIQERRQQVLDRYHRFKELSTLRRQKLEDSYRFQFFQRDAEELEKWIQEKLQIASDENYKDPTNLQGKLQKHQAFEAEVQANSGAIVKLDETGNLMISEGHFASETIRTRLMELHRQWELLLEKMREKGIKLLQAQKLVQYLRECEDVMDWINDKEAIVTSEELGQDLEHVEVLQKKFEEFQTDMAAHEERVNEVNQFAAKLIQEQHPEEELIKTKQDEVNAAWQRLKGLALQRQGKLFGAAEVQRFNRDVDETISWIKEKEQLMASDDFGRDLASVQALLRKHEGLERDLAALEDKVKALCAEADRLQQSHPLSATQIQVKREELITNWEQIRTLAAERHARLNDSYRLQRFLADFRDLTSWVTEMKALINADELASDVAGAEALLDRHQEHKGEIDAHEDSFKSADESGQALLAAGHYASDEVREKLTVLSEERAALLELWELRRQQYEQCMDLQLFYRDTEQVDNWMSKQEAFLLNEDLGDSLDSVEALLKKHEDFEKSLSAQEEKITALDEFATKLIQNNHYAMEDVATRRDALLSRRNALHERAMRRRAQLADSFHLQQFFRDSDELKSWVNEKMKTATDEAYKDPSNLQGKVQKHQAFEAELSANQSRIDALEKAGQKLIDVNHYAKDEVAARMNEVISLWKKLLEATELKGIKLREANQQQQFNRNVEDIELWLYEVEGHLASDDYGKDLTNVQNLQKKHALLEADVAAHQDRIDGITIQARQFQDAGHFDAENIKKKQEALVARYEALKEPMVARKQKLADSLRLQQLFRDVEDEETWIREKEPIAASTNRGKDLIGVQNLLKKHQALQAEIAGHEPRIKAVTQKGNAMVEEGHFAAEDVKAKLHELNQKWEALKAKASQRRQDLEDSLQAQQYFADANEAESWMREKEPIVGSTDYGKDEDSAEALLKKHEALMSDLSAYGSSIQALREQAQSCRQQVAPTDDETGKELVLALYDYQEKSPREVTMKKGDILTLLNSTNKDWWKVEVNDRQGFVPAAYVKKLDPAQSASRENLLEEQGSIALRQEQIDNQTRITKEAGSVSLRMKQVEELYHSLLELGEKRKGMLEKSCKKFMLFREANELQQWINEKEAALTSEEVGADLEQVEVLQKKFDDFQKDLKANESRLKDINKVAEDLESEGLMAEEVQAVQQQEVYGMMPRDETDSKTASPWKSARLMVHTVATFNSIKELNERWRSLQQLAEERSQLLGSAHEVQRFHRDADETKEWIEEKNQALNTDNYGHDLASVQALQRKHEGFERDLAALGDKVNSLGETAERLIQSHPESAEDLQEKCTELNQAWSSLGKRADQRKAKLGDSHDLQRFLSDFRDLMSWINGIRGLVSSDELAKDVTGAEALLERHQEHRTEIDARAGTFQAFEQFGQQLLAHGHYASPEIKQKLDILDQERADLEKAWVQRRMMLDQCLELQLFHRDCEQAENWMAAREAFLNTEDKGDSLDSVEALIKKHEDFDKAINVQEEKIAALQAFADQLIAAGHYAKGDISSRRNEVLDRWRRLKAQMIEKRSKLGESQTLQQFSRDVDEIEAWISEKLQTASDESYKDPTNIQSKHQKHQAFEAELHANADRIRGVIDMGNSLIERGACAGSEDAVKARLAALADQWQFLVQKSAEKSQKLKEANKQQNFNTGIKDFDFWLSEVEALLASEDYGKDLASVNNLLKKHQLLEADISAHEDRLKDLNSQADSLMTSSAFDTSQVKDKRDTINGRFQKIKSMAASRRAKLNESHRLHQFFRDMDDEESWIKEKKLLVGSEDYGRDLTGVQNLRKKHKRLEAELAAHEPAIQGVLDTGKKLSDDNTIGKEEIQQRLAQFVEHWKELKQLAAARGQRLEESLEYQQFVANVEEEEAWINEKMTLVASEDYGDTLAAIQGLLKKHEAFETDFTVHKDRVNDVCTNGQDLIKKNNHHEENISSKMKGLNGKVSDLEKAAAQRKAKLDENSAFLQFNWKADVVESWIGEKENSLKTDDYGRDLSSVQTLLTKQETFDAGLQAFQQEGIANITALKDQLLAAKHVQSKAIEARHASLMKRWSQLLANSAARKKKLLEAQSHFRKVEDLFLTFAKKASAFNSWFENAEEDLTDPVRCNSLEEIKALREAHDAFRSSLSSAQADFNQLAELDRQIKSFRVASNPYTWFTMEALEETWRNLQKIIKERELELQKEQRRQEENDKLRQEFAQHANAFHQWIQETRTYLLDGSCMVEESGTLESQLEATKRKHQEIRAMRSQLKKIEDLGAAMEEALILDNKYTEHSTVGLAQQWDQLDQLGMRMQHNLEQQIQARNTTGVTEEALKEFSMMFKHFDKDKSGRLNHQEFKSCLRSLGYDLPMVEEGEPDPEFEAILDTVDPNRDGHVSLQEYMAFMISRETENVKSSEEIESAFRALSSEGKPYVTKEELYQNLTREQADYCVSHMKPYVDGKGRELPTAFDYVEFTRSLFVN
# UniProt P05787, sequence (P05787 whole entry): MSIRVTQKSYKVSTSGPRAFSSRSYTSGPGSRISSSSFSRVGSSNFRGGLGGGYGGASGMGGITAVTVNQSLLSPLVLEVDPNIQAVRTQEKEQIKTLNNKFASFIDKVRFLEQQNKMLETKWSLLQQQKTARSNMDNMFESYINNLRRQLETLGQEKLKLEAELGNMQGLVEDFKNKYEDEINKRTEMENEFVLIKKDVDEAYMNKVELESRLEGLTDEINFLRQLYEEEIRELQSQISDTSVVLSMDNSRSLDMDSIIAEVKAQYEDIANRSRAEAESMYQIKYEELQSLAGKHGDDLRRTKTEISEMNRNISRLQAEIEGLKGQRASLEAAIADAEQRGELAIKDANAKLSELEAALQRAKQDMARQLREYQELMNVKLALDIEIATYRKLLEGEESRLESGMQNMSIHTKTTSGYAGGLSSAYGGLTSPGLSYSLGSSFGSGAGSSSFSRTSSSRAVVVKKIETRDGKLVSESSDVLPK
# UniProt P43121, sequence (P43121 whole entry): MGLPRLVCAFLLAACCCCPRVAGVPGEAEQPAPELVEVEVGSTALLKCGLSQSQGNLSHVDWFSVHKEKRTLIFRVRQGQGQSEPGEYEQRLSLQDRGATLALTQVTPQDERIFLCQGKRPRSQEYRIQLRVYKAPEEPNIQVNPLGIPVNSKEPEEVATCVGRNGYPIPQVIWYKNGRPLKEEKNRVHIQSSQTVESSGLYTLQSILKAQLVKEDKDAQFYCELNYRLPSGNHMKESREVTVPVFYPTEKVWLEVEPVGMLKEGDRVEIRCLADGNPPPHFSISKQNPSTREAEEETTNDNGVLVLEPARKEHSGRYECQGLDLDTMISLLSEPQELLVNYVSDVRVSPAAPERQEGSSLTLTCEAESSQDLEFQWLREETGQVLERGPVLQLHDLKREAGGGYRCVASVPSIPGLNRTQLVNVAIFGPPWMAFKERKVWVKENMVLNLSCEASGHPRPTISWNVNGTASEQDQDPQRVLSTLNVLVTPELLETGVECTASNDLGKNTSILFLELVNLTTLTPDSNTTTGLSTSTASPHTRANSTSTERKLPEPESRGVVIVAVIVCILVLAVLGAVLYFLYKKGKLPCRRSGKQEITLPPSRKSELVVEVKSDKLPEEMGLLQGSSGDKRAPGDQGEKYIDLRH
# UniProt Q9UHN6, sequence (Q9UHN6 whole entry): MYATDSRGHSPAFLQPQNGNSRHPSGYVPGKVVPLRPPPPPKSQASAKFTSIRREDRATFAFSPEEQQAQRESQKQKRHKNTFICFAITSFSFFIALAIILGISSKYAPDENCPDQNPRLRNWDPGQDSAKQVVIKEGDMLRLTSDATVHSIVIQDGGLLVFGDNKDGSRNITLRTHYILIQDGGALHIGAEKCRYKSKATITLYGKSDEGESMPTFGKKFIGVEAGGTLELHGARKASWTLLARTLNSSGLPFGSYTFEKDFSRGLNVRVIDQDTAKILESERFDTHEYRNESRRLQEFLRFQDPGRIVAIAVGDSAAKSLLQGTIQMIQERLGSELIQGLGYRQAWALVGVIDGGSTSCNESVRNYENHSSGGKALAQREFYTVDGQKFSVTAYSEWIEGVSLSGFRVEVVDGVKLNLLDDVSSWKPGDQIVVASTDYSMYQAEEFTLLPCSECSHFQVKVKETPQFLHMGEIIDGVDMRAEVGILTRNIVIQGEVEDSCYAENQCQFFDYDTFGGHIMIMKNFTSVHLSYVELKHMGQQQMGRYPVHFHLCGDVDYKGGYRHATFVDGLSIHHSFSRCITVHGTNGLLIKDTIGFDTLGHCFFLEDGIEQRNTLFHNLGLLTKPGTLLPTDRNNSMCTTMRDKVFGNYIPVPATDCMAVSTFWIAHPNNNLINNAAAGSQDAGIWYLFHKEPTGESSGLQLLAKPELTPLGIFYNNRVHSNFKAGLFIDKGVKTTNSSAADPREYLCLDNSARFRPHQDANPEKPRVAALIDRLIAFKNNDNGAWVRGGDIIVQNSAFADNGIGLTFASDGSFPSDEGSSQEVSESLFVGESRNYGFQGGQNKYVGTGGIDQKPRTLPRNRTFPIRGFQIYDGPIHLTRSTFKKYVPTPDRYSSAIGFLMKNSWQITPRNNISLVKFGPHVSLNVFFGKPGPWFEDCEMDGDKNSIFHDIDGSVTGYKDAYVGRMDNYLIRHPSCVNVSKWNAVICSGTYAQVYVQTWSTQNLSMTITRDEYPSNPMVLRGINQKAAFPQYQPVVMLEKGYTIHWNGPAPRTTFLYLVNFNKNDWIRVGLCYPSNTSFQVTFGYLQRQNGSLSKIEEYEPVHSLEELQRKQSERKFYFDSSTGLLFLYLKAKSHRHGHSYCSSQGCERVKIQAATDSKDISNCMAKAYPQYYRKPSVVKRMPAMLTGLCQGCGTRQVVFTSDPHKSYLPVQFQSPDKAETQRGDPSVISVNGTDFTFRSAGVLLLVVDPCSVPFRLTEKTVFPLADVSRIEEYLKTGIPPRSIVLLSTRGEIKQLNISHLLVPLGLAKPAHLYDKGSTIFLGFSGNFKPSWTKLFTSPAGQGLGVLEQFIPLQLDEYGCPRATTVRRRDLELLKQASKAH
row,Target,lysine labeling ratio R10:1
1,MSN (lysine site: K64) (UniProt P26038),1.22 (active)
2,FLOT1 (lysine site: K246) (UniProt O75955),2.54 (inactive)
3,UniProt P61978 (lysine site: K198),1.88 (active)
4,CHCHD3 (lysine site: K86) (UniProt Q9NX63),0.99 (active)
5,ATAD3B (lysine site: K183) (UniProt Q5T9A4),1.8 (active)
6,UniProt Q6NZI2 (lysine site: K260),4.28 (inactive)
7,MCAM (lysine site: K286) (UniProt P43121),2.67 (inactive)
8,AGRN (lysine site: K1708) (UniProt O00468),2.99 (inactive)
9,FLNA (lysine site: K578) (UniProt P21333),1.25 (active)
10,CACNA2D1 (lysine site: K88) (UniProt P54289),1.78 (active)
11,HSPD1 (lysine site: K96) (UniProt P10809),3.85 (inactive)
12,UniProt Q9UHN6 (lysine site: K1177),6.32 (inactive)
13,UniProt P05787 (lysine site: K295),11.9 (inactive)
14,SPTAN1 (lysine site: K39) (UniProt Q13813),2.65 (inactive)
15,GAPDH (lysine site: K334) (UniProt P04406),5.36 (inactive)
16,RPS3A (lysine site: K56) (UniProt P61247),1.81 (active)
17,SPTAN1 (lysine site: K2187) (UniProt Q13813),5.14 (inactive)
